Data taken from PubChem BioAssay.

Assay: CREB reporter modulators without forskolin, primary screen, cell-based, PC12, CRE-LacZ reporter, unstimulated (AID 1145)
Conditions: no forskolin, luminescence, 4.5 h, higher = more signal, called active from +8 up or from −8 down

z-score, inactive:
CC(C)C(=C=CC[C@@H](O)c1ccc(OCCO)cc1)CCO -0.844
CC#CCO[Si](C#CCCCCCC)(C(C)C)C(C)C -0.374
CN(C)CCCC[C@@H]1NC(=O)[C@H]2C[C@@H](C(=O)NCc3ccc(F)cc3)[C@@H](c3ccc(O)cc3)N2C1=O 0.0084
CC(C)N1CC=CC23O[C@@H]4C=CCCOC(=O)C4[C@H]2C(=O)N(CCCCCO)[C@@H]3C1=O (stereo not given in full) 0.199
COCCOC(=O)N1C(=O)[C@@]2(c3ccccc31)[C@H](C(=O)N1CCCCCCC1)[C@H]1C(=O)O[C@H](c3ccccc3)[C@H](c3ccccc3)N1[C@@H]2c1ccc(O)cc1 -1.15
C#CCN([C@H](/C=C/C1CC1)[C@@H](O)Cc1ccccc1)[C@@H](Cc1ccccc1)C(=O)OC 3.21
COC(=O)[C@@]1(Cc2ccc(F)cc2)[C@H]2c3cc(C(=O)N(C)C)n(CCn4cc([N+](=O)[O-])nc4C)c3C[C@H]2CN1C(=O)c1ccccc1 -0.761
CCOC(=O)C[C@H]1[C@H](OC(=O)Cc2ccc3c(c2)OCO3)[C@@H](NC(=O)c2ccccc2)c2cc(OCCCO)ccc2N1C(=O)Cc1ccc(OC)cc1 2.31
C[N+](C)(C)CCCC[C@@H]1NC(=O)[C@H]2C[C@@H](C(=O)NCCCCCNC(=O)CS)[C@@H](c3ccc(O)cc3)N2C1=O 0.0084
CN1C(=O)[C@]2(CCS(=O)(=O)c3ccccc3)N=C(c3ccc(OCCCO)cc3)O[C@@H]2c2ccccc21 1.34
O=C1O[C@@H](c2ccccc2)[C@@H](c2ccccc2)N2[C@@H](c3ccc(OCCO)cc3)[C@]3(C(=O)Nc4ccc(C#CCCO)cc43)[C@@H](C(=O)Nc3nc4ccccc4s3)[C@H]12 0.389
COCCn1c(C(=O)N2CCCC2)cc2c1C[C@H]1CN(C(=O)c3ccccc3)[C@@](Cc3ccccc3)(C(=O)OC)[C@@H]21 -0.182
CC(C)(C)N1CC=CC23O[C@@H]4/C=C\CCCOC(=O)C4[C@H]2C(=O)N(CCCCCCO)[C@@H]3C1=O (stereo not given in full) -0.224
CCCC[C@@H](O)C1=C(COC)Cn2c(=O)n(-c3ccccc3)c(=O)n2[C@H]1CO -0.0487
COC(=O)[C@@H]1N=C(c2ccc(OCCCO)cc2)O[C@@H]1c1ccccc1CN=[N+]=[N-] -0.268
CN1C=C(C(=O)OCCS(C)(=O)=O)C(C(=O)OCCS(C)(=O)=O)=CC(CCCO)=CC1c1ccc(CN2CCCC2)cc1 (stereo not given) 5.05
COCCOC(=O)N1C(=O)[C@@]2(c3ccccc31)[C@H](C(N)=O)[C@H]1C(=O)O[C@H](c3ccccc3)[C@H](c3ccccc3)N1[C@@H]2c1ccc(OCCO)cc1 -1.28
CC(C)CNC(=O)[C@@H]1c2ccccc2C(=O)N(C(C)C)[C@H]1c1ccc(CO)cc1 -0.179
CC(C)c1ccc(NN2C(C(O)C(C)C)C=CC3C(=O)N(c4ccccc4)C(=O)C32)cc1 (stereo not given) 0.0569
COCCOC(=O)N1C(=O)[C@@]2(c3cc(C#CCC(C(=O)OC)C(=O)OC)ccc31)[C@H](C(=O)N1CCCCCCC1)[C@H]1C(=O)O[C@H](c3ccccc3)[C@H](c3ccccc3)N1[C@@H]2c1ccccc1OCCO -0.475
O=C(NCCO)C1=C[C@H](Oc2ccccc2I)[C@@H](O)[C@H](NCc2ccc(F)cc2)C1 4.56
COC(=O)Cn1c(C(=O)N(C)C)cc2c1C[C@H]1CN(C(=O)c3ccccc3)[C@@](Cc3ccc(OC)cc3)(C(=O)OC)[C@@H]21 0.966
[N-]=[N+]=NCc1ccccc1C[C@]1(C(=O)NCc2ccccc2)N=C(c2ccc(OCCCO)cc2)O[C@H]1c1ccccc1CN=[N+]=[N-] 1.27
CC(=O)NCCCC[C@@H]1NC(=O)[C@H]2C[C@@H](C(=O)NCCCCCC[N+](C)(C)C)[C@@H](c3ccc(O)cc3)N2C1=O -1.35
[N-]=[N+]=NCc1ccccc1C[C@]1(C(=O)N2CCCCC2)N=C(c2ccc(OCCCO)cc2)O[C@H]1c1ccccc1 -0.0017
COc1ccc(CCNC(=O)[C@@]2(Sc3ccc(C)cc3)CC(=O)N(C(C)C)[C@@H]2c2ccc(CO)cc2)cc1 1.56
COC(=O)C(CC#Cc1ccc2c(c1)[C@]1(C(=O)N2)[C@H](c2ccc(O)cc2)N2[C@H](c3ccccc3)[C@H](c3ccccc3)OC(=O)[C@H]2[C@@H]1C(=O)N1CCc2cc(OC)c(OC)cc2C1)C(=O)OC 0.918
COc1ccccc1CN1C(=O)c2ccccc2[C@](Cc2ccccc2I)(C(=O)NCCCN(C)C)[C@@H]1c1ccc(CO)cc1 3.31
CN1C(=O)C2C(C1=O)C1C=C(c3ccc(CO)cc3)C2C(c2cccs2)N1C (stereo not given) 1.98
NCCCC[C@@H]1NC(=O)[C@H]2C[C@@H](C(=O)NCc3ccc(F)cc3)[C@@H](c3cccc(OCCO)c3)N2C1=O 0.0084
CC(C)(C)OC(=O)CC[C@]1(C(=O)N2CCOCC2)N=C(c2ccc(OCCCO)cc2)O[C@H]1c1ccccc1CN=[N+]=[N-] -0.263
CC(C)[C@@H](C(=O)O)n1cc(-c2ccccc2)nn1 0.251
NCCCC[C@@H]1NC(=O)[C@H]2C[C@@H](C(=O)NCc3ccc(F)cc3)[C@@H](c3ccc(O)cc3)N2C1=O 0.143
O=C1OCCC=C[C@H]2OC34C=CCN(c5ccc(Cl)cc5)C(=O)[C@H]3N(CCO)C(=O)[C@@H]4C12 (stereo not given in full) -0.228
O=C1O[C@@H](c2ccccc2)[C@@H](c2ccccc2)N2[C@@H](c3ccc(O)cc3)[C@]3(C(=O)Nc4ccc(C#CC5=CCCCC5)cc43)[C@@H](C(=O)N3CCCCCCC3)[C@H]12 0.155
